Assay results from the supplement of paper PMC12632987.

T1: USP38, Q8NB14
T1 chain: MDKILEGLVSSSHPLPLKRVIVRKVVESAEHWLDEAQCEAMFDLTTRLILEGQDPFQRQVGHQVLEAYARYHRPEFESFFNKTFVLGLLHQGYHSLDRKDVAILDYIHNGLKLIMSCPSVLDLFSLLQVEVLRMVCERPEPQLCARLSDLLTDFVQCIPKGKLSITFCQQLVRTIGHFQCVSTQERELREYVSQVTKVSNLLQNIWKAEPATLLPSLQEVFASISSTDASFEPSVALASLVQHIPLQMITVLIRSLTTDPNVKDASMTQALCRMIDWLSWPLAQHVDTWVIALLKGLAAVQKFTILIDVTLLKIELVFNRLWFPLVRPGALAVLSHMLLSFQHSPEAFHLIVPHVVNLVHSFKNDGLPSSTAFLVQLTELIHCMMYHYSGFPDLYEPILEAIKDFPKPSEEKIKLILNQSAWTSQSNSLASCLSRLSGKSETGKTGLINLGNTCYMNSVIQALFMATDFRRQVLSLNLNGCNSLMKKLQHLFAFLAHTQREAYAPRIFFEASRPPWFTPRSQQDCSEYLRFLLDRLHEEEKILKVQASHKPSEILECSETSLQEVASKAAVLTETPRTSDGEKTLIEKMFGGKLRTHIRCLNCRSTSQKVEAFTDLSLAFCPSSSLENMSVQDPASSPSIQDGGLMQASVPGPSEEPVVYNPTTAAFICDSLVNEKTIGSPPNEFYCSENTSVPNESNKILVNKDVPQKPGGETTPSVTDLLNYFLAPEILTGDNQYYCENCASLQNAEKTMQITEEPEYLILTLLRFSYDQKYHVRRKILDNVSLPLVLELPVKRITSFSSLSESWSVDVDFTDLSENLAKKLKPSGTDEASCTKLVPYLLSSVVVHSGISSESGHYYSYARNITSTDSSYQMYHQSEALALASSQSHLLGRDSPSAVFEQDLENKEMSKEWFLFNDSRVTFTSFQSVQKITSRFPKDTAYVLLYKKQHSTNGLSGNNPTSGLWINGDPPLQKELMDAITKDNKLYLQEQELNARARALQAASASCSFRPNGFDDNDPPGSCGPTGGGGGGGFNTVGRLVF


Biological target: T1, USP38, Q8NB14
Experiment: median log2 fold change of GCK-ALFA target abundance (FLAG IP / Myc IP barcode read proportion) (log2 ratio); each designed protein is fused to an ALFA-tag nanobody in HEK293 cells to bring the named protein to FLAG-tagged glucokinase (GCK); Myc marks an untargeted standard; higher = target protein stabilised (more abundant)
Conditions: target protein: 3xFLAG-MCP-GCK-ALFA reporter; HEK293 landing pad (RPLP)
In short: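 HEK293 landing-pad cells received a recombined binder library fused to the ALFA nanobody and were induced with 2 μg mL^−1 doxycycline, then transfected with a plasmid encoding a FLAG-tagged target and a Myc-tagged standard. Lysates were collected after 48 h for anti-FLAG and anti-Myc immunoprecipitation, and the circular RNA barcodes were reverse transcribed, amplified and sequenced. Target abundance for each binder is the median log2 ratio of FLAG to Myc barcode read proportions. Barcodes had to reach a proportion of at least 10^−7 in both replicates, each binder needed at least 3 barcodes per replicate, a pseudocount of 10^−6 was applied, and the two replicates were pooled.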

| Binder | median log2 fold change |
| --- | --- |
| usp_38_diff_out_18_14_258 (protein) SAELEEATISNLKLLKEDVKKETERVIRLLEKNKDDPERVKRIYERAQRDLAGVETYAKEVLEEAKKNGWEEKEKAAKELLEEVDKAKEEIEKKVKEVLA | 0.144 |
| usp_38_diff_out_18_14_259 (protein) SEELTEALISNLESLKEDVKKDTERVIRLLEKRKDDPEQVKRIKERFERDLAGVEKYAKEVLEEAKKEGNEKLAKAAEELLKTVEAARKEVEEKVAKVLA | -0.00381 |
| usp_38_diff_out_18_14_260 (protein) SEELKEATISNLKSLKEDVKEDTERVIRLLKARKDDPEQVKRIYERAKRNLEGVKTYAEEVLKEAEEEGWEELKKAAEELLKEIEEAEKKIEAEVKEVLA | 0.0949 |
| usp_38_diff_out_18_14_261 (protein) SEELSEAKISALKLLEKSVKEDTERKIRLLEKAKDDPERVKRIYERALRELAGVREYAEEVLKEAKEAGDEETAEAAKRLLKTIEEARERLEEEYKRVMA | 0.0867 |
| usp_38_diff_out_18_14_262 (protein) SEELAQADIDALNLLKEDVKKDTERKIRLLKKAKDDPELVKRIYERAKRNLEGVRTYAEEIKKRAEEAGDEETIKAAEELLKEIEEAEKKLEEAYKEVMA | 0.391 |
| usp_38_diff_out_18_14_263 (protein) SEELAQADIDALNLLKKDVEEDTERVIRLLEKSKDDPERVKRIYERALRNLAGVKKYAEEVKKEAEERGNEETIKAANELLKTIEEAKKRLEEKYKEVMK | 0.123 |
| usp_38_diff_out_18_14_264 (protein) SEELSEAEKSALKLLKKDVEEETERVIRLLRQAKDDPERVKRIYERAKRNLAGVRKYAEEVLKRAEEAGDEETKKAAEELLKKIEEAEKRIEEEYKRVTA | 0.118 |
| usp_38_diff_out_18_14_266 (protein) SEELDEALVKNLETLKKDVKENTERVIKLLRKNKDDPERVKRIYERAKRNLEGVKKYAEEVLKEAEKRGWKKTVKAAKELLKEVEEAKKKIEEEYKKVME | -0.521 |
| usp_38_diff_out_18_14_267 (protein) SAELSEALKSNLETLTADVAADTDRVIRLLDARKDDPEAVKRIHERARRNLAGVEAYAEEVKAEAEKAGDAEVKAAAEKLLAAVAAARARIDARYAEVMA | 0.0912 |
| usp_38_diff_out_18_14_268 (protein) SEELAEAEVSNLKTLERDVKEDTERVIRLLRKNKDDPERVKRIYERAKRDLAGVRAYAEEVKRRAEEEGWEEVVAAAERLLKTIDEARKRIEEEYKRVME | -0.0262 |
| usp_38_diff_out_18_14_269 (protein) SAELAAAKVSNLKTLKEDVERDTERVIRLLEANRDDPERVRRIHERALRNLEGVRKYAEEVKEEAEKEGDKETVKAAEELLKKIEEARRRIDARYAEVMA | 0.153 |
| usp_38_diff_out_18_14_270 (protein) SEELKKALLSNLESLKKDVKEYTERVLRLLEKRKDDPEQVERIVERAERDLAGVEEYAKEVLKEAKKLGDEELLKAAEELIKLTKEARERIEKKREEVLK | -0.331 |
| usp_38_diff_out_18_14_271 (protein) SEELAAALQSNLESLERAVREDTERVIRLLEKNRDDPERVKRIVERAERDLAGVEAYAQEVLREARAAGDAATQEAAERLLEEARRAREEIRRKAEEVLA | -0.0538 |
| usp_38_diff_out_18_14_272 (protein) DEELSEALLSNLKSLKEDVKEYTKRVLRLLEANKDDPERVKRIYERAERNLEGVEKFAEEVLKEAKERGDEEVQKAAKELKEEAKKAREEIKKKVKEVLA | -0.188 |
| usp_38_diff_out_18_14_273 (protein) SEERREALLSNLKSLKKDVKEYTKRVLKLLEKNKNDPERVKRIYERAKRNLAGVKAYAEEVLKEAKEEGDEETLKAAEELIKEAKEAEEKIKKKVEEVLK | -1.06 |
| usp_38_diff_out_18_14_274 (protein) SEELSEALKSNLESLKKDVEKDTKRTIELLKKNKDDPERVKRIVERAERNLEGVITFAEEVLKEAEKRGDEEVKKAAEELIKKAKEALEKIKEEAKKVLA | 0.186 |
